These results are taken from PubChem BioAssay AID624093 (National Center for Advancing Translational Sciences (NCATS), 2012).

Molecules are shown by their SMILES. Inconclusive results are not listed. The source made the active and inactive calls. Calls come from the whole dose curve; as a rule, active = well fitted inhibition curve with a large enough effect; inconclusive = small, poorly fitted or top-dose-only effect; inactive = flat fitted curve, though single readings scatter.

In this assay the target is Dual specificity tyrosine-phosphorylation-regulated kinase 1A (Homo sapiens) (UniProt Q13627). The experiment in a line: Confirmation Assay for Inhibitors of Dyrk1a (Kinase-Glo Assay): KU probe. The settings on record: Kinase-Glo ATP luminescence; series mostly up to 76.9 µM. The method in brief:
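Luminescent Kinase-Glo read-out of ATP left after a 2 h room-temperature reaction of 5nM Dyrk1A with 2uM ATP and 8uM DYRKtide. Buffer: 25mM Tris-HCl pH 7.5, 10mM MgCl2, 0.5mM EGTA, 5mM cysteine, 0.01% Triton X-100.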
In general terms: In Kinase-Glo more light means more ATP remaining.
In the case of `CC(C)(C)CNc1ncnc2ccc(-c3ccc4c(c3)OCO4)cc12`, the Potency is 11.6 nM (active).

With `c1nc(NCC2CCOC2)c2cc(-c3ccc4c(c3)OCO4)ccc2n1` (configuration not stated), the Potency is 92.3 nM (active).

Consider `c1cnc(-c2ccc3c(c2)OCO3)nc1`, for which the Potency result is “inactive”.

In the case of `CCN(C)c1ncnc2ccc(-c3ccc4c(c3)OCO4)cc12`, the Potency is 260 nM (active).

`Cc1c(-c2ccnc(NCc3ccc(Cl)cc3)n2)sc(=O)n1C`: the Potency is 164 nM (active).

As to `Cc1ccc(CNc2ccnc(-c3ccc(N(C)C)cc3)n2)cc1`, the Potency entry is “inactive”.

As to `Clc1ccc(Nc2nccc(-c3ccc4c(c3)OCO4)n2)cc1`, the Potency is 519 nM (active).

For the compound `O=[N+]([O-])c1cc(Nc2nccc(-c3ccc4c(c3)OCO4)n2)cc(C(F)(F)F)c1`, the Potency was 146 nM (active).

As to `c1nc(NCCC2CCCO2)c2cc(-c3ccc4c(c3)OCO4)ccc2n1` (configuration not stated), the Potency is 164 nM (active).

For `CN(C)c1ccc(-c2nccc(NCc3ccc(Cl)c(Cl)c3)n2)cc1`, the Potency result was “inactive”.

For the compound `CC(=O)c1ccc(-c2ccc3ncnc(NCc4ccc(C)o4)c3c2)o1`, the Potency is 1640 nM (active).

Consider `FC(F)(F)c1cccc(Nc2nccc(-c3ccc4c(c3)OCO4)n2)c1`, for which the Potency is 65.4 nM (active).

Turning to `Clc1ccc(CNc2nccc(-c3ccc4c(c3)OCCO4)n2)cc1Cl`, the Potency was 207 nM (active).

For the compound `c1coc(-c2ccnc(-c3ccc4c(c3)OCO4)n2)c1`, the Potency was 20700 nM (active).

As for `CN(CC1CCCCC1)c1ncnc2ccc(-c3ccc4c(c3)OCO4)cc12`, the Potency is 1160 nM (active).

In the case of `CN(CC1CCCCO1)c1ncnc2ccc(-c3ccc4c(c3)OCO4)cc12` (configuration not stated), the Potency was 207 nM (active).

On to `c1cncc(CNc2ccnc(-c3ccc4ccccc4c3)n2)c1`, for which the Potency is 14600 nM (active).
